Assay outcomes deposited in PubChem by several laboratories.
MCL1-BIM inh: inhibitors of human MCL1 binding to BIM-BH3 peptide | GST-MCL1 / FITC-Bim-BH3 fluorescence polarization | Q07820 | inhibition, % at 10.9 µM | hit rate 0.68% among 320,000;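 active = inhibition above the mean inhibition of all tested compounds plus 3 SD, set per campaign, cut at about 40% in these data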;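 note: higher means more loss of mP so more displacement of Bim peptide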
Bcl-xL primary: Bcl-xL (human) inhibition; GST-Bcl-xL / FITC-Bim BH3 peptide fluorescence polarization; inhibition, % at 10.9 µM; hit rate 0.7% among 320,000;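 active = inhibition above the mean of all tested compounds plus 3 SD, cutoff set per campaign, cut at about 30% in these data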;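 note: inhibitors lower millipolarization by displacing the labeled peptide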
Target sequence (Q07817 whole entry, looked up): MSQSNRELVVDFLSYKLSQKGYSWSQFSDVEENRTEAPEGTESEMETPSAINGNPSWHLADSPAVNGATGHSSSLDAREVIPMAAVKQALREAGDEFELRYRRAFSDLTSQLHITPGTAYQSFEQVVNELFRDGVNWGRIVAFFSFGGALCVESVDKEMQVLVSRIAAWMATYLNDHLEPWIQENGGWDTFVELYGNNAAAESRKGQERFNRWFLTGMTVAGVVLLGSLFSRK
Mcl1-Bid inh: Mcl-1/Bid interaction inhibition; TR-FRET Mcl-1/Bid-Dy647 peptide binding, 1536-well; inhibition, % at 21.7 µM; hit rate 0.97% among 220,000; AID 1021;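 active = compounds that cut the binding signal by more than half at the single screening dose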;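 note: His-tagged Mcl-1 with europium anti-His antibody binding Bid BH3 peptide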
Mcl-1 Bim block: human Bim-Mcl-1 interaction inhibition. inhibition, % at 10 µM. hit rate 0.1% among 190,000. Q07820. Bead-based flow cytometry, Bim peptide-Mcl-1 binding; in the data active = inhibition above about 40%
Mcl1-Noxa inh: disrupts binding of human Mcl-1 to Noxa peptide | TR-FRET Mcl-1/Noxa peptide binding, 2 h | inhibition, % at 21.7 µM | hit rate 1.5% among 220,000 | AID 1022;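 active = compounds that cut the protein-peptide binding signal by more than 50% relative to plate controls in a single-dose test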;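 note: His-tagged Mcl-1 with rhodamine Noxa BH3 peptide and terbium anti-His antibody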
GLD-1 RNA inh: GLD-1-TGE RNA interaction inhibition (C. elegans); Q17339; purified GLD-1 + fluorescein TGE RNA, fluorescence polarization; inhibition, % at 5.96 µM; hit rate 0.44% among 320,000;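 active = percent inhibition above a per-plate cutoff, the plate mean of test compounds plus 3 SD, cut at about 30% in these data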
Target sequence (Q17339 whole entry, looked up): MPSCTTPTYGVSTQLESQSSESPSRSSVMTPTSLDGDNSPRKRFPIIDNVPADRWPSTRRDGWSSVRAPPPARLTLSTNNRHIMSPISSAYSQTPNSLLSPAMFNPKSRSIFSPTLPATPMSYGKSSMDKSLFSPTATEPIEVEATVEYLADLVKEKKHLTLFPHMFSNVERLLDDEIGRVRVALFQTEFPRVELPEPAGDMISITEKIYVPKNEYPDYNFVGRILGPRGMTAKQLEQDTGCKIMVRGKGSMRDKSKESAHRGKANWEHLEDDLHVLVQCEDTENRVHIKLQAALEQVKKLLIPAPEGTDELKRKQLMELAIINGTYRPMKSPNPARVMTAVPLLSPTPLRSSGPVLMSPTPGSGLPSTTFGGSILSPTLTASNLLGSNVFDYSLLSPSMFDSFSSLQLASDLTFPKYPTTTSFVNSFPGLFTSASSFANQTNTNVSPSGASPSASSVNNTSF
Of the large screens only hits and unclear results are named; the others gave an inactive call. The list is not random: actives were taken first. Their share in the collection is about 2.3%.

O=C(COC(=O)C1CCC1)NCc1ccc(Cl)cc1Cl	none (no result: Mcl1-Bid inh, Mcl-1 Bim block, Mcl1-Noxa inh)
COc1ccc(OCCNc2cc(N3CCCCC3)ccc2[N+](=O)[O-])cc1	none
COc1cccc(C(=O)N(Cc2ccco2)c2c(N)n(Cc3ccccc3)c(=O)[nH]c2=O)c1	none (no result: Mcl1-Bid inh, Mcl-1 Bim block, Mcl1-Noxa inh)
CCN(CC)c1ccc(NC(=O)c2ccccc2OCC(=O)OC)cc1	Mcl1-Noxa inh 81.0
COc1ccc2nc(N3C(=O)/C(=C/c4ccc(Cl)cc4)NC3=S)sc2c1	Mcl1-Bid inh 88.5, Mcl1-Noxa inh 87.3 (no result: MCL1-BIM inh, Bcl-xL primary, GLD-1 RNA inh)
O=C(CC1Nc2cccc3cccc(c23)NC1=O)Nc1ccccc1 (centres undefined)	Mcl1-Noxa inh 54
CCN1C(=O)c2cccc3c(NC(=O)C4CCCCC4)ccc1c23	Mcl1-Bid inh 83
Cc1c(C(=O)O)sc2nc(CSc3nnc(-c4ccc(F)cc4)n3C)[nH]c(=O)c12	none
CCc1ccc2[nH]c(=O)c(C(c3nnnn3CC3CCCO3)N3CCN4CCCC4C3)cc2c1 (centres undefined)	Mcl1-Bid inh 95.5
O=[N+]([O-])c1cccc(-c2cn3nc(-c4ccccc4)c(-c4ccccc4)nc3n2)c1	none (no result: Mcl-1 Bim block)
COC(=O)c1cc2c(cc1NC(=O)CSCCc1ccccn1)OCO2	Bcl-xL primary 30.8
COCC(C)NS(=O)(=O)c1ccc(C(=O)NCCCn2ccc3ccccc32)cc1 (centres undefined)	none (no result: Mcl1-Bid inh, Mcl-1 Bim block, Mcl1-Noxa inh)
CCOc1ccc(S(=O)(=O)N2CCCC(C(=O)NCC3CCCO3)C2)cc1Cl (centres undefined)	none (no result: Mcl1-Bid inh, Mcl-1 Bim block, Mcl1-Noxa inh)
CC(NC(=O)COC(=O)c1nc(Cl)ccc1Cl)c1ccccc1 (centres undefined)	none (no result: MCL1-BIM inh, Bcl-xL primary, Mcl1-Bid inh, Mcl-1 Bim block, Mcl1-Noxa inh)
O=C1/C(=C/c2ccccn2)SC(=S)N1c1ccc(O)cc1	Mcl1-Noxa inh 77 (no result: Mcl-1 Bim block)
O=C(NC(=S)N1CCCc2ccccc21)c1ccc(Cl)cc1	Mcl1-Noxa inh 50.8
CC1(C)CC(=O)C(N=Nc2cc(Cl)c(Cl)c(Cl)c2)=C(O)C1	Mcl-1 Bim block 42
O=C(O)c1ccc(NS(=O)(=O)c2ccc3c(c2)C2C=CCC2C(c2ccccc2F)N3)cc1 (centres undefined)	Mcl1-Noxa inh 93 (no result: MCL1-BIM inh, Bcl-xL primary, GLD-1 RNA inh)
Cc1cc(NS(=O)(=O)c2ccc(NC(=O)c3cc4cc(Br)ccc4oc3=O)cc2)no1	Mcl1-Bid inh 57.1
COc1cc(NC(=O)CSc2nccc(C)n2)c(C(=O)O)cc1OC	none
Cc1cccc(NC(=O)C2CCN(c3nc(C)cc(C)n3)CC2)c1	Mcl1-Bid inh 94
Cc1ccc(O)c(N)c1	none (no result: Mcl1-Bid inh, Mcl-1 Bim block, Mcl1-Noxa inh)
CC(C(=O)Nc1cc([N+](=O)[O-])ccc1Cl)N1CCN(c2ccc(O)cc2)CC1 (centres undefined)	Mcl1-Noxa inh 78.0
FC(F)(F)c1ccncc1-c1nnnn1-c1ccc(Cl)cc1	Mcl1-Bid inh 69 (no result: Mcl-1 Bim block)
Cc1ccc2[nH]c(=O)c(C(c3nnnn3Cc3ccccc3)N3CCc4ccccc43)cc2c1 (centres undefined)	none
CCOc1ccccc1NC(=S)NCCc1ccccc1	none
O=C(CCN1C(=O)/C(=C/c2ccc(Cl)cc2)SC1=S)Nc1cccc(C(=O)O)c1	none (no result: Mcl1-Bid inh, Mcl-1 Bim block, Mcl1-Noxa inh)
O=C(c1ccc(Br)cc1)N1CCN(Cc2ccccc2)CC1	none (no result: Mcl1-Bid inh, Mcl-1 Bim block, Mcl1-Noxa inh)
COc1ccc(Cl)c(N2CCN(CCCNC(=O)Nc3ccc(C)cc3)CC2)c1	Mcl1-Noxa inh 75.0
Cc1cccc(C(=O)N2CCc3cc(-c4nc(NC(=O)CN5CCCC5)sc4C)ccc32)c1	none (no result: Mcl1-Bid inh, Mcl-1 Bim block, Mcl1-Noxa inh)
O=C(Nc1ccccc1)Nc1ccc2ocnc2c1	none
CCOC(=O)C1CCN(C(=O)c2cc(S(=O)(=O)N3CCOCC3)c(Cl)cc2Cl)CC1	Mcl1-Bid inh 95
Cc1ccc(NC(=O)CCn2cccc2)cc1C	Mcl1-Bid inh 59.9
COC(=O)c1cc(-c2ccc(C)o2)nc2ccccc12	Mcl1-Noxa inh 77.9
Nc1ccc(C(=O)O)c(O)c1	none
CCCCN1C(=O)N(C)C2NC(=O)NC21 (centres undefined)	none
CCOc1ccc2[nH]c3c(NCCc4ccc(OC)c(OC)c4)ncnc3c2c1	Mcl1-Noxa inh 56.7 (no result: Mcl-1 Bim block)
Cc1ccc(CNC(=O)CCCn2nc(C)n3ccnc3c2=O)cc1	none (no result: Mcl1-Bid inh, Mcl-1 Bim block, Mcl1-Noxa inh)
COc1ccc(NC(=O)CSc2nnc(N)s2)cc1	none
COc1ccc(N2CCC(CNS(=O)(=O)c3cccc(C(F)(F)F)c3)C2)cc1 (centres undefined)	Mcl1-Noxa inh 80
CCOC(=O)c1sc(Nc2nc3cc4c(cc3s2)OCO4)cc1C	Mcl1-Noxa inh 65 (no result: Mcl-1 Bim block)
CN1/C(=C\C=O)C(C)(C)c2ccccc21	none
COC(=O)CCC(=O)OC1(C)C(=O)C=C2C=C(C3CC3)N(Cc3ccco3)C=C2C1=O (centres undefined)	MCL1-BIM inh 42, Bcl-xL primary 37 (no result: Mcl-1 Bim block)
O=[N+]([O-])c1ccc(-c2cn(-c3ccc(Cl)cc3)c(=S)[nH]2)cc1	Mcl1-Bid inh 68, Mcl1-Noxa inh 90
Cc1c(C(=O)NCCSCc2cccc(C(F)(F)F)c2)cnn1-c1ccc(Cl)cc1	none (no result: Mcl-1 Bim block)
COCCCNC(=O)c1cc2c(=O)n3cc(C)ccc3nc2nc1NCC1CCCO1 (centres undefined)	Mcl1-Bid inh 65.6
CCOc1ccc(NC(=O)NCC2CCN(c3ccc(OC)cc3)C2)cc1 (centres undefined)	none
CC(C(=O)Nc1ccc([N+](=O)[O-])cc1Cl)N1CCN(S(=O)(=O)c2cccs2)CC1 (centres undefined)	none (no result: Mcl1-Bid inh, Mcl-1 Bim block, Mcl1-Noxa inh)
OCC[n+]1ccc(/C=C/c2c[nH]c3ccccc23)cc1	GLD-1 RNA inh 50
Cc1cccc(N(C(=O)c2csnn2)C(C(=O)NCc2ccccc2)c2cccs2)c1 (centres undefined)	none (no result: Mcl1-Bid inh, Mcl-1 Bim block, Mcl1-Noxa inh)
Cc1ccc(OCC(O)CN2C(=O)NC(C)(C)C2=O)c(C)c1 (centres undefined)	none
CCC(/C=C1\Sc2ccc(OC)cc2N1CCO)=C\c1sc2ccc(OC)cc2[n+]1CCO	Mcl-1 Bim block 42
O=C(Nc1ccccn1)c1ccc(Cl)c(S(=O)(=O)N2CCc3ccccc32)c1	none (no result: Mcl1-Bid inh, Mcl-1 Bim block, Mcl1-Noxa inh)
CCOc1ccc(C(=O)Nc2ccc(-c3nc4ccccc4[nH]3)cc2)cc1[N+](=O)[O-]	Mcl1-Bid inh 55, Mcl1-Noxa inh 58
Clc1ccc(OCCCn2cncn2)cc1Cl	Mcl1-Bid inh 55.6
Cc1cc(C)c(S(=O)(=O)Nc2ccc(Cl)cn2)c(C)c1	none (no result: Mcl1-Bid inh, Mcl-1 Bim block, Mcl1-Noxa inh)
Cc1cccn2c(=O)c3cc(C(=O)NCc4ccco4)c(=N)n(CCc4ccccc4)c3nc12	Bcl-xL primary 33, Mcl1-Noxa inh 80 (no result: Mcl-1 Bim block)
COc1ccc(NC(=O)CN(c2c(C)cccc2C)S(C)(=O)=O)cc1	none (no result: Mcl1-Bid inh, Mcl-1 Bim block, Mcl1-Noxa inh)
CCOCCCNC(=O)c1cn(CC)c2ccc(S(=O)(=O)N3CCC(C)CC3)cc2c1=O	Bcl-xL primary 37 (no result: Mcl1-Bid inh, Mcl-1 Bim block, Mcl1-Noxa inh)
COc1cc(C(=O)N/N=C\c2ccccc2)c([N+](=O)[O-])c(OC)c1OC	Mcl1-Bid inh 95
COc1cccc(CN(C(=O)/C=C/c2ccc(Cl)cc2)C2CCS(=O)(=O)C2)c1 (centres undefined)	Mcl1-Bid inh 84
COc1ccccc1OC[C@H](O)CO	none (no result: Mcl1-Bid inh, Mcl-1 Bim block, Mcl1-Noxa inh)
COc1cc(CN2CCC(C(=O)NC3CCCC3)CC2)cc(Br)c1O	Mcl1-Bid inh 51
COc1ccc2[nH]c3c4c(ccc3c2c1)C(=O)C=CC4=O	Mcl1-Bid inh 82, Mcl1-Noxa inh 98 (no result: MCL1-BIM inh, Bcl-xL primary, Mcl-1 Bim block, GLD-1 RNA inh)
CCCSC1=N/C(=C\c2ccc([N+](=O)[O-])o2)C(=O)S1	Mcl1-Noxa inh 78.8 (no result: MCL1-BIM inh, Bcl-xL primary, GLD-1 RNA inh)
COc1ccc(/C=c2\s/c(=C(/C#N)C(=O)NCc3ccco3)n(-c3ccccc3)c2=O)cc1	none
O=C(Nc1nc(-c2cccc3ccccc23)cs1)c1ccc2c(c1)S(=O)(=O)c1ccccc1C2=O	Mcl1-Noxa inh 62
